# Compound activity from PubChem.
# A selection: hits, their analogues and other compounds. The true share with any hit is near 18%.
# DT40 TDP1 no CPT = qHTS for Inhibitors of human tyrosyl-DNA phosphodiesterase 1 (TDP1): qHTS in cells in absence of CPT; DT40 Tdp1-/- hTDP1 cells, no CPT, ATP luminescence, 48 h; Potency, µM (doses to about 46.2 µM), usual class: inhibitors; actives 15% (n = 420,000); also: nearly all actives have a fitted effect of over 55% in size
#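 Compound effects on proliferation are scored in DT40 Tdp1-/-;hTDP1 cells in the absence of CPT. ATP levels (CellTiter-Glo luminescence) are recorded after a ≥48 hr, 37 °C incubation.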
# DT40 TDP1 CPT = growth inhibition of DT40 Tdp1-/-;hTDP1 cells with camptothecin (screen for TDP1 inhibitors) | chicken DT40 Tdp1-/-;hTDP1 cells + 20 nM CPT, ATP luminescence, 48 h | Potency, µM (titrated, usually from 46.2 µM), usual class: inhibitors | actives 12% (n = 420,000); also: nearly all actives have a fitted effect of over 55% in size
#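 Cell growth measured by CellTiter-Glo luminescence after a minimum 48 h, 37 C compound exposure with 20 nM CPT in Tdp1-knockout DT40 cells stably expressing hTDP1, seeded 400/well; qHTS titration format.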
# VDR inh = blocks the human vitamin D receptor | AID 504847 | Potency, µM, most hits filed as inhibitors | VDR-SRC2-3 peptide fluorescence polarization, 2 h | actives 0.93% (n = 400,000) | P11473
#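 Signal is fluorescence polarization, reporting how far test compounds block the interaction of VDR with the SRC2-3 coregulator peptide after a 2 h room-temperature incubation.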
# TDP1 block = TDP1 (human) enzyme inhibition | recombinant TDP1, AlphaScreen DNA substrate cleavage | Potency, µM (doses to about 130 µM), usual class: inhibitors | actives 0.28% (n = 350,000); also: nearly all actives have a fitted effect of over 40% in size
# Target sequence (Q9NUW8 whole entry, looked up): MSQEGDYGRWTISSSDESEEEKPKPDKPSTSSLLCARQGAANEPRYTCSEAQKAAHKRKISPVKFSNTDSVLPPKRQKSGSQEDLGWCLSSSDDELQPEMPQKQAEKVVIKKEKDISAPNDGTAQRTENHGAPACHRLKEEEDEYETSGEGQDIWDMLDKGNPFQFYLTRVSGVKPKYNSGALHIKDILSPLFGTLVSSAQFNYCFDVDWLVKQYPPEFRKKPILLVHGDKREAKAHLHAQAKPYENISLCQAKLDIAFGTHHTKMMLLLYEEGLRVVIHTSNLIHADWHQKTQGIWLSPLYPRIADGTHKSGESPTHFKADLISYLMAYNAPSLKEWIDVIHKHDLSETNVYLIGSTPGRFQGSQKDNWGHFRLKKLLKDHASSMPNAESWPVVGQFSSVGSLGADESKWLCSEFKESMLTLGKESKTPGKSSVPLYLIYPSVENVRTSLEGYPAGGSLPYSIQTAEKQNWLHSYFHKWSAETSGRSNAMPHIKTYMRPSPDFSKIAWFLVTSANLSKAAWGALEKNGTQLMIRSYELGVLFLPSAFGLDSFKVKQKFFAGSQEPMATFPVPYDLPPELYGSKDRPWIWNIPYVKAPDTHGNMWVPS
#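 Enzyme-compound mixtures sat 15 min at room temperature, followed by a 5 min reaction with 15 nM final substrate and 10 min with AlphaScreen beads. Recombinant human Tdp1 was used at 1 nM final.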
# GCN5L2 inh = blocks human GCN5L2 histone acetyltransferase | AID 504327 | GCN5L2 HAT assay, ThioGlo1 CoA-SH fluorescence | actives 0.21% (n = 390,000) | Potency, µM (series often up to 58.9 µM), hits mostly inhibitors | Q92830
#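 Free CoA generated was detected with ThioGlo1 (50uM) fluorescence at Ex340nm/Em540nm, read immediately and after 20 min at room temperature. Enzyme, 20 nM in HEPES pH 7.5 buffer, saw compounds 15 min before adding 75uM H3(1-25) peptide and 70uM acetyl-CoA.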
# PLK1 PBD inh = inhibitors of human PLK1 polo-box domain binding; actives 2.8% (n = 360,000); Potency, µM, actives largely listed as inhibitors; Plk1 PBD binding of FITC phosphopeptide, fluorescence polarization; also: series mostly up to about 57 µM; nearly all actives have a fitted effect of over 65% in size
# Numbers stand for hits; . = inactive; ? = inconclusive; / = not tested or not shown; ! = a repeat was not active; [ ] = dose if it differs, or a comment. Calls follow the shape of the dose curve; as a rule, active = well fitted curve in the direction sought with a large enough effect; inconclusive = small, poorly fitted or top-dose-only effect, or another doubt; inactive = no such curve, though single readings can be large; an effect the other way counts as inactive or inconclusive.
SMILES,DT40 TDP1 no CPT,DT40 TDP1 CPT,VDR inh,TDP1 block,GCN5L2 inh,PLK1 PBD inh
CC1CCCCC12C(=O)NC(=O)NC2=O (stereo not given),.,.,.,/,/,.
CCN1CCN(C(=O)COc2ccc3oc4c(c3c2)CCCC4)CC1,21µM,?,.,.,.,.
CCOC(=O)[C@]12Cc3cc4c(cc3[C@H]1N(Cc1ccccc1)C(=O)c1ccccc12)OCO4,15µM,?,.,/,/,.
O=[N+]([O-])c1nccn1CC(O)CN1CC1 (stereo not given),10µM,12µM,/,/,/,.
CCCCc1nc2ccccc2c(=O)n1-c1ccccc1[N+](=O)[O-],15µM,?,.,.,.,.
Cc1nnc2n1-c1sc(CCC(=O)N3CCOCC3)cc1C(c1ccccc1Cl)=NC2,.,.,/,.,/,/
CN1C(=O)C(=Cc2ccc(Sc3ccccc3)o2)C(=O)N(C)C1=O,?,?,?,.,.,?
CN(Cc1ccc(OC(F)F)cc1)Cc1nc2c(Br)cc(Br)cc2c(=O)[nH]1,16.4µM,?,.,.,.,.
Cc1cccc(CN2C(=O)CN=C(c3ccccc3)c3cc(Cl)ccc32)c1,16.4µM,?,.,.,.,/
c1ccc(N2CCC3(CCNCC3)CC2)nc1,?,18.4µM,?,/,.,/
NS(=O)(=O)c1ccc(CCNC(=O)c2ccc(Cl)c(S(=O)(=O)N3CCCCC3)c2)cc1,23µM,?,.,.,.,.
COc1cc(OC)cc(-c2sc3ccc(OC)cc3c2-c2ccc(OCCN3CCOCC3)cc2)c1,?,?,.,.,.,.
CCOC(=O)c1ncn2c1CN(C)C(=O)c1c(I)cccc1-2,.,.,/,/,/,/
CCOP(=S)(OCC)SCSC(C)(C)C,/,/,/,.,/,/
COC(=O)C1=C(c2ccc(-c3ccccc3)c(F)c2)C[C@@H]2CC[C@H]1N2C(=O)N1CCc2cc(OC)c(OC)cc2C1,?,?,.,.,.,.
Clc1ccc(-c2nc3ccc(Cl)cn3c2CN2CCCCC2)cc1,16.4µM,?,.,/,.,.
Cc1c(C(=O)Nc2ccc(Br)cc2F)oc2ccc(S(=O)(=O)N3CCCCC3)cc12,?,?,.,.,.,/
O=c1[nH]c(=O)n(Cc2ccco2)c(O)c1/C=N/N1CCCCCC1,.,.,.,.,.,.
CC(=O)N1CCN(c2ccc(OC[C@H]3CO[C@](Cn4ccnc4)(c4ccc(Cl)cc4Cl)O3)cc2)CC1,6.3µM,6.3µM!,.,.,.,.
COCCCNC(=O)c1c(NC(=O)c2ccco2)n(Cc2ccccc2)c2nc3ccccc3nc12,26µM,?,45µM,.,.,?
COc1ccc(C(=O)C2CCCN(Cc3cccc(C)n3)C2)c(OC)c1 (stereo not given),20.6µM,?,.,.,.,.
O=c1[nH]c(=O)n(Cc2ccccc2)c(O)c1C=NCCN1CCOCC1,.,.,.,.,.,.
Cc1ccc(C(=O)N2CCc3cc(CNC(=O)c4ccnn4C)ccc32)cc1,9.2µM,5.8µM,.,.,.,/
CC1=CC2OC3CC4OC(=O)C=CC=CC(=O)OCCC(C)C(O)C(=O)OCC2(CC1)C4(C)C31CO1 (stereo not given),0.16µM,0.023µM,.,/,/,.
NC1CCC(CC2CCC(N)CC2)CC1 (stereo not given),/,/,/,.,/,/
SMILES,DT40 TDP1 no CPT,DT40 TDP1 CPT,VDR inh,TDP1 block,GCN5L2 inh,PLK1 PBD inh
CC(C)CN1CCC2(CC1)CCN(C(=O)Oc1ccccc1)CC2,.,.,.,/,.,/
c1ccc(CN2CCC3(CCNCC3)CC2)cc1,3.26µM,4.61µM,?,/,.,/
CCOc1cc2c(cc1OCC)-n1cccc1C(c1ccc(F)cc1)NC2 (stereo not given),?,?,.,/,.,.
CC(C)N1CCC2(CC1)NC(CO)(CO)CO2,.,.,.,.,.,.
COc1ccccc1C1C([N+](=O)[O-])=C(N)Oc2c1c(=O)oc1ccccc21 (stereo not given),.,.,.,.,.,.
CCCC(=O)O[C@]1(C(=O)COC(=O)CC)[C@@H](C)C[C@H]2[C@@H]3CCC4=CC(=O)C=C[C@]4(C)[C@@]3(F)[C@@H](O)C[C@@]21C,24µM,?,/,/,/,/
CCCCCCCCCOc1ccc2[nH]cc(CCN)c2c1,8.2µM,7.31µM,.,.,?,/
COC(=O)C1=C(c2cccc(OCc3ccccc3)c2)C[C@@H]2CC[C@H]1N2C(=O)NCc1ccc([N+](=O)[O-])cc1,23µM,18µM,.,.,.,.
COc1cccc(C(=O)C2CCCN(Cc3ccccn3)C2)c1 (stereo not given),?,.,.,/,.,.
N#Cc1c(/N=C/c2c(O)n(Cc3ccco3)c(=O)[nH]c2=O)sc2c1CCCC2,.,.,79µM,?,?,24µM
Cc1nn(Cc2ccccc2)c(C)c1C(=O)OCC(=O)Nc1ccccc1SCC#N,.,.,.,.,.,.
O=Cc1cn(Cc2ccc(Br)cc2)c2ccccc12,.,.,.,/,.,.
CC(C)CON=O,/,/,/,.,/,/
CC(=O)OC1CC[C@]2(C)C(CCC3C2CC[C@]2(C)C(C4=CC(=O)OC4)C(OC(C)=O)CC32O)C1 (stereo not given in full),?,.,.,.,.,/
CCCCCn1c(Sc2ccccc2)nc2c1c(=O)[nH]c(=O)n2C,?,?,?,.,.,30µM
COc1ccc(CCn2c(O)c(C=NCc3cccnc3)c(=O)[nH]c2=O)cc1OC,?,?,.,.,.,26.7µM
Cc1ccc(CNCCc2ccccc2F)cc1,.,.,.,.,.,.
CCCCn1nc(C)c(C(=O)O)c1Cl,.,.,.,.,.,.
CCCCCCn1c(O)c(C(C)=NC)c(=O)[nH]c1=O,.,.,.,.,.,.
CC1(C)C(C(=O)NN2C(=O)c3ccccc3C2=O)C1(C)C,.,.,.,.,.,.
O=C(C1CC(c2ccc(Cl)c(Cl)c2)=NO1)N1CCC2(CC1)OCCO2 (stereo not given),14.6µM,14.6µM,.,.,.,.
CCOC(=O)N(C)C(=O)CSP(=S)(OCC)OCC,/,/,50.1µM,.,.,/
